HT1080 IDH1KD tx – qHTS for induction of synthetic lethality in tumor cells producing 2HG: qHTS for the HT-1080-IDH1KD cell line. HT-1080 IDH1 knockdown viability, ATP luminescence, 48 h. Potency, µM (series often up to 46.1 µM), for inactives: at the highest dose activity, negative = toxicity, hits mostly cytotoxic. 360,000 compounds, 2% hits. AID 686971, 2013;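 also: potency is read from the fitted curve at half-maximal effect; 0% = DMSO wells and -100% = cell-free medium wells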
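CellTiter-Glo luminescence after 48 h compound exposure at 37 degrees C of IDH1-knockdown HT-1080 cells in 5% FBS RPMI. %Activity scaled between DMSO wells and cell-free media wells, with curves fitted and assigned curve classes.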
DT40 TDP1 no CPT – qHTS for Inhibitors of human tyrosyl-DNA phosphodiesterase 1 (TDP1): qHTS in cells in absence of CPT; DT40 Tdp1-/- hTDP1 cells, no CPT, ATP luminescence, 48 h; Potency, µM (top dose mostly 46.2 µM), inactives show at the top dose activity change, negative = growth inhibition, most hits filed as inhibitors; 420,000 compounds, 15% hits; AID 686978, 2013; also: potency is read from the fitted curve at half-maximal effect; nearly all actives have a fitted effect of over 55% in size
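DT40 Tdp1-/-;hTDP1 cells, no CPT (DMSO vehicle only), 400 cells/well; compounds pin-transferred; ≥48 hr, 37 °C; CellTiter-Glo 30 min RT dark, luminescence read.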
ALOX12 inh – Primary qHTS assay for inhibitors of human arachidonate 12S-lipoxygenase (ALOX12): Round 2. Potency, µM (series often up to 108 µM), for inactives: at the top dose activity change, negative = inhibition, actives largely listed as inhibitors. purified 12hLO, xylenol orange hydroperoxide absorbance. 580,000 compounds, 1.1% hits. AID 1671190, 2021; also: potency is read from the fitted curve at half-maximal effect
Target sequence (P18054 whole entry, looked up): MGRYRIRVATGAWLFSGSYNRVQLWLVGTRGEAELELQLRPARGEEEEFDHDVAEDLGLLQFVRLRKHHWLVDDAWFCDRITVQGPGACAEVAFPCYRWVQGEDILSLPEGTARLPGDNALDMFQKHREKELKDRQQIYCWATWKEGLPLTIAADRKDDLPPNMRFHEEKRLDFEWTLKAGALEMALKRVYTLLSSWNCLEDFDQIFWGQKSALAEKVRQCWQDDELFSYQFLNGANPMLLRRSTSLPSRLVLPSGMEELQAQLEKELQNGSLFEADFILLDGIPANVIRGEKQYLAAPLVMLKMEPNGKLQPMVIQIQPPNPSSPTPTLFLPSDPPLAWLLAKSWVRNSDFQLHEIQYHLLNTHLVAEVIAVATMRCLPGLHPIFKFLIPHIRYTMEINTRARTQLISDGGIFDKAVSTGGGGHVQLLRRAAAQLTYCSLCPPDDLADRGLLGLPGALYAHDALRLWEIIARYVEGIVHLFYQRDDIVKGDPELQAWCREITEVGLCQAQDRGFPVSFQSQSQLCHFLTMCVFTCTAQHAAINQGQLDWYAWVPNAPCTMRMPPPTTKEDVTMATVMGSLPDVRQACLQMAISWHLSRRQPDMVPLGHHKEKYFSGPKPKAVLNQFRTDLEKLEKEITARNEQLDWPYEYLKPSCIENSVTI
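Purified human 12hLO at 150 nM in 25 mM Hepes, 0.01% Triton X-100, pH 7.0, preincubated 15 min at room temperature with compound. Reaction started with 40 uM arachidonic acid, 30 min at room temperature. Hydroperoxide measured by Fe-xylenol orange, 573/405 nm absorbance ratio.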
TDP1 cell CPT – qHTS for Inhibitors of human tyrosyl-DNA phosphodiesterase 1 (TDP1): qHTS in cells in presence of CPT; chicken DT40 Tdp1-/-;hTDP1 cells + 20 nM CPT, ATP luminescence, 48 h; Potency, µM (highest dose often 46.2 µM), for inactives: at the highest dose activity change, negative = growth inhibition, actives largely listed as inhibitors; 420,000 compounds, 12% hits; AID 686979, 2013; also: potency is read from the fitted curve at half-maximal effect; nearly all actives have a fitted effect of over 55% in size
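Cell growth measured by CellTiter-Glo luminescence after a minimum 48 h, 37 C compound exposure with 20 nM CPT in Tdp1-knockout DT40 cells stably expressing hTDP1, seeded 400/well; qHTS titration format.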
IL-1B inflam inh – qHTS for Inhibitors of Inflammasome Signaling: IL-1-beta AlphaLISA Primary Screen. activity change, % at 57.5 µM. AID 743279, 2014. THP-1 LPS/ATP IL-1B secretion, AlphaLISA, 16 h; stronger effect = lower value. 360,000 compounds, 4.7% hits; in the data active = activity change below about -50%; inconclusive = mostly about -30% to -49%
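Secreted IL-1B measured by AlphaLISA bead assay after 16 h compound exposure of THP-1 cells; compounds (final up to 57.5 uM) added 1 h before LPS (250 ng/mL) and ATP (1.25 mM) stimulation; lower signal means less secretion.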
HT1080-NT tox – qHTS for induction of synthetic lethality in tumor cells producing 2HG: qHTS for the HT-1080-NT fibrosarcoma cell line; HT-1080-NT fibrosarcoma viability, CellTiter-Glo ATP luminescence, 48 h; Potency, µM (top dose mostly 46.1 µM), for inactives: top-dose activity, negative = less viability, most hits filed as cytotoxic; 360,000 compounds, 1.6% hits;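 also: NT is the 2HG producing partner of a matched IDH1 knockdown line; potency is read from the fitted curve at half-maximal effect; 0% = DMSO-treated cells and -100% = media-only wells without cells; nearly all actives have a fitted effect of over 55% in size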
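Fibrosarcoma NT cells, 750 per well in 5% FBS RPMI, were exposed to compound for 48 hours. Viability: CellTiter-Glo luminescence.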
* hit, by the source's call; ? = inconclusive; nt = no result given; [ ] = remark or other dose. Many of the other results were omitted from the sample, so hits are more common in it than they were. Unless noted, calls follow the shape of the dose curve; as a rule, active = well fitted curve in the direction sought with a large enough effect; inconclusive = small, poorly fitted or top-dose-only effect, or another doubt; inactive = no such curve, though single readings can be large; an effect the other way counts as inactive or inconclusive. Unless noted, % is scaled to controls: 0 for no effect and ±100 for the full control effect.

SMILES	HT1080 IDH1KD tx	DT40 TDP1 no CPT	ALOX12 inh	TDP1 cell CPT	IL-1B inflam inh	HT1080-NT tox
Cc1ncccc1C(=O)N1CCCCCCN(C)C(=O)[C@@H]2CCC[C@@H]21	nt	nt	47.3%	nt	nt	nt
Cc1cccc(C(=O)N2CCC(=O)N([C@H](COCc3cccc(C(F)(F)F)c3)Cc3ccccc3)CC2)c1	?	16.4µM*	?	?	-1.2	?
CN(C)Cc1nnc(C2CC(NC(=O)c3ccc4c(c3)CCCO4)C2)n1C (stereo unspecified)	nt	nt	30.0%	nt	nt	nt
COc1cc(-c2nc3ccccn3c2NCc2ccccc2)ccc1SC1CCCCC1	?	?	nt	25.9µM*	-28.7	?
Cc1ccc(NC(=O)N2CCCCC2c2noc(COc3ccc(F)cc3)n2)cc1F (stereo unspecified)	nt	nt	-6.5%	nt	nt	nt
CC(=O)N(CCCNC(=O)c1nn(C)c(=O)c2ccccc12)C(C)C	nt	nt	-13.5%	nt	nt	nt
CCOC(=O)C1=C(C)NC(C)=C(C(=O)OCC)C1C(=O)OCC(=O)NCCc1ccccc1	1.4%	25.9µM*	8.3%	?	-55.2*	-2.0%
CCOc1cc(N2CCOCC2)c(OCC)cc1NC(=O)CSc1ncccc1C(=O)O	-6.4%	6.51µM*	11.2µM*	?	19.1	-3.1%
CC(=O)c1ccc(N2CCN(C(=O)c3csc(-c4ccc(Cl)cc4)n3)CC2)cc1	nt	nt	-6.0%	nt	nt	nt
CCC(C)Oc1cc(-c2ccnc(Nc3cccc(Cl)c3)n2)ccn1 (stereo unspecified)	?	?	-21.3%	?	-85.8*	-26.5%
COc1ccc(NS(=O)(=O)c2ccc(-c3cc(C(F)(F)F)on3)s2)cc1	nt	nt	-23.8%	nt	nt	nt
COc1ccc(NC(=S)NCCSc2ccc(C)cc2)c(OC)c1	?	?	35.5µM*	?	?	-11.1%
CCOc1ccccc1N	4.8%	1.4%	-5.2%	5.0%	31.0	?
O=C1CCCC2=C1C(c1ccccc1)NC(=S)N2 (stereo unspecified)	-23.4%	-19.2%	-9.5%	0.6%	23.0	?
CCOCCN1CCN(c2c(C)c(C)nc3cc(-c4cc(OC)cc(OC)c4)nn23)CC1	-9.9%	25.9µM*	1.9%[57.4 µM]	?	?	?
CCOC(=O)c1cc(C)n(CC2CCC(C(=O)Nc3ccc(OCC)cc3)CC2)c1C (stereo unspecified)	nt	20.6µM*	-26.4%	16.4µM*	nt	nt
CCCCCCCCCCC(C)(C)C(=O)Nc1c(OC)cc(OC)cc1OC	nt	10µM*	0.0%	10µM*	nt	nt
COc1cccc(/C=C/c2nc(C#N)c(N3CCCCC3)o2)c1	nt	23.1µM*	0.0%	20.6µM*	nt	nt
Cc1nc(N/N=C/c2ccc(O)cc2)c2cnn(-c3ccccc3)c2n1	?	23.1µM*	0.1%	?	-74.3*	?
CC1CCc2sc(C(=O)NC3CCN(Cc4ccccc4)CC3)cc2C1 (stereo unspecified)	?	13µM*	121.8%	20.6µM*	-59.0*	-20.8%
O=C(Nc1ccc(Cl)cc1)N1CCN(Cc2ccc3c(c2)OCO3)CC1	-21.9%	-22.0%	-25.8%	-12.7%	0.0	-5.4%
COc1cc(CN(C)CC(=O)N2c3ccccc3NC(=O)CC2C)ccc1OC(F)F (stereo unspecified)	nt	nt	6.2%	nt	nt	nt
O=C(NCc1ccccn1)c1ccc(N2CC3CC(C2)[C@H]2CCCC(=O)N2C3)nc1 (stereo partly specified)	nt	nt	93.2%	nt	nt	nt
C#CC[N+](CC)(CC)CC#Cc1cccc(Cl)c1	-14.7%	?	5.1%	?	-4.1	-7.9%
CC(C)C[C@H](NC(=O)[C@@H]1Cc2c([nH]c3ccccc23)C2c3ccccc3C(=O)N21)C(=O)NCC1CCCO1 (stereo partly specified)	-8.8%	?	-29.7%	16.4µM*	-20.2	-6.9%
SMILES	HT1080 IDH1KD tx	DT40 TDP1 no CPT	ALOX12 inh	TDP1 cell CPT	IL-1B inflam inh	HT1080-NT tox
CCc1cc(C(=O)O)cs1	nt	nt	-16.8%	nt	nt	nt
COc1ccc(C)cc1-n1nnnc1SCC(=O)Nc1cccnc1Cl	0.6%	20.6µM*	-12.6%	?	0.0	-0.9%
CCOc1ccc(CCNc2nc3ccc(C)cc3n3cnnc23)cc1OCC	-6.8%	16.4µM*	60.9%	?	52.0	17.4%
CCOC(=O)C1CCC(CN(Cc2ccccc2)S(=O)(=O)c2ccc(Br)cc2)CC1 (stereo unspecified)	nt	?	1.3%	?	nt	nt
CC(=O)CCS(=O)(=O)c1ccc(Oc2ccc(S(=O)(=O)CCC(C)=O)cc2)cc1	?	8.2µM*	-3.0%	3.66µM*	-74.9*	?
O=C(CCc1ncc(-c2ccc(F)cc2)o1)N1CCSCC1	nt	nt	-6.8%	nt	nt	nt
Cc1nc(-c2cn(C3CCCN(C(=O)COc4ccccc4)C3)nn2)no1 (stereo unspecified)	nt	nt	33.0%	nt	nt	nt
O=C(Nc1ccc2c(c1)CCC2)c1ncoc1-c1ccccc1F	-5.9%	?	3.2%	-19.1%	-73.9*	8.2%
COc1ccccc1CNc1cc(-c2ccccc2OC)ncn1	nt	2.91µM*	-2.7%	4.61µM*	nt	nt
CC(C)Cn1nc2n(c1=O)CCN(S(=O)(=O)c1ccc3c(c1)CCCC3)CC2	nt	nt	2.9%	nt	nt	nt
[O-][n+]1c2ccccc2cc2ccccc21	-0.9%	9.2µM*	3.5%	?	-12.1	-2.1%
CCCSc1ccc([C@@H]2[C@@H]3C(=O)N(C)C(=O)[C@@H]3[C@]3(C(=O)OC)CCCCN23)cc1OC	2.3%	23.1µM*	?	?	-2.8	-1.4%
CCOc1ccc(CNC(=O)c2oc3c(c2C)-c2nn(Cc4cccc(Cl)c4)cc2CC3)cc1	nt	16.4µM*	0.0%	18.4µM*	nt	nt
O=C(Nc1nc2n(n1)C(c1ccc(Cl)cc1)C=C(c1ccccc1)N2)c1ccco1 (stereo unspecified)	nt	20.6µM*	-0.5%	20.6µM*	nt	nt
Fc1ccc(C[n+]2csc3ccccc32)cc1	1.5%	0.92µM*	?	1.03µM*	-115.2*	7.0%
